A selection follows.
VCAM1 pot: enhances TNF alpha induced VCAM1 expression in HUVEC; HUVEC TNFa-stimulated VCAM-1 immunofluorescence, high-content imaging; scaled per plate to unstimulated/TNFa-only wells; activation, % at 2 µM; actives 0.19% (n = 93,000); AID 808;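 active = activation above the screen mean plus 3 SD, with well images confirming the hit on visual review, cut at about 28% in these data, passing the limit was not always enough; inconclusive = activation above that limit but images do not confirm it; inactive = activation not above that limit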;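 also: signal is the number of cytoplasmic VCAM-1 stained grains per positive cell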
VCAM1 pot confirm: potentiators of TNFa-induced VCAM1 expression, confirmation, imaging, HUVEC, triplicate retest. 230 tested, under 10 active. activation, % at 2 µM. HUVEC TNFa-stimulated VCAM-1 immunofluorescence imaging. shares compounds with VCAM1 pot;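 active = activation above 30% in triplicate retests at 2 µM, then confirmed by visual review of the well images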
Of the large screens only hits and unclear results are named; the others gave an inactive call (follow-up assays come after a bar, where shown).

Cc1c(Cl)cccc1-n1ccnc1SCC(=O)O	none
CCCc1nnc(SCC(=O)O)n1/N=C/c1ccc2c(c1)OCO2	none
CCOC(=O)C1CN(S(=O)(=O)c2ccc(OC)cc2)c2cc(CC(=O)OC)ccc2O1 (stereo unspecified)	none
O=S(=O)(C/C(=C/CO)S(=O)(=O)c1ccccc1)c1ccccc1	none
COc1ccc(S(=O)(=O)N2CCN(Cc3cccc(Cl)c3)CC2)cc1	VCAM1 pot inconclusive | VCAM1 pot confirm inactive
COC(=O)C1=C(O)C(C(=O)OC)C(c2ccc(C)cc2)C(C#N)(C#N)C1c1ccc(C)cc1 (stereo unspecified)	none
NC(=O)C1(N2CCCCC2)CCN(S(=O)(=O)c2cc(Cl)ccc2Cl)CC1	none
COc1ccc(NC(=O)/C(Cl)=C(/Cl)S(=O)(=O)Cc2ccc(C)cc2)cn1	none
O=C(NCc1ccco1)c1sc2cc(Cl)ccc2c1Cl	VCAM1 pot 64 | VCAM1 pot confirm inactive
CCOC(=O)C1=NN(c2ccc(Cl)cc2)C(c2ccccc2)CC1=O (stereo unspecified)	none
CCN(CC)c1ccc2c(c1)OC(N)=C(C#N)C2c1cccnc1 (stereo unspecified)	none
Cc1ccnc(SCCn2c(N3CCCCC3)nc3c2c(=O)n(C)c(=O)n3C)n1	none
CCOC(=O)C1=C(CSc2nc3c(cc2C#N)CN(C)CC3)OC(N)=C(C#N)C1c1ccccc1 (stereo unspecified)	none
Cc1nccn1CC(O)COC1CCCCC1 (stereo unspecified)	VCAM1 pot inconclusive | VCAM1 pot confirm inactive
CCNc1nc(NCc2ccccc2)nc(Oc2ccc(=O)[nH]n2)n1	none
Cc1cc(C)n(-c2nc(-c3cccc(Cl)c3)cs2)n1	none
COC(=O)C1=C(C(=O)OC)SC(=C2C(=S)C(C)(C)N(C(=O)CC(C)C)c3ccccc32)S1	none
Cc1cc(C)c(S(=O)(=O)N(C2=NCCS2)S(=O)(=O)c2c(C)cc(C)cc2C)c(C)c1	none
CS(=O)(=O)N(CC(=O)NCc1ccncc1)Cc1ccc(Cl)cc1	none
O=C(NCc1ccco1)c1ccc(CS(=O)(=O)Cc2ccc(Cl)cc2)o1	none
Cc1ccc(S(=O)(=O)NC(C)C(=O)Nc2ccc(C(N)=O)cc2)cc1 (stereo unspecified)	none
CCCSC1=C(C#N)C(c2cccnc2)C(C(=O)OCC)=C(c2ccccc2)N1 (stereo unspecified)	none
COc1ccc(OC)c(NS(=O)(=O)c2ccc3c(c2)n(C)c(=O)n3C)c1	none
CSc1nc(C)cc(OCC(=O)n2nc(C)cc2C)n1	none
CC1CCCCN1C(=O)c1cc(F)c(F)cc1Cl (stereo unspecified)	none
O=C(Oc1ccc2ccccc2c1)c1ccccc1	none
Oc1ccc(-n2cnnn2)cc1	none
O=C(CC12CC3CC(CC(C3)C1)C2)NCC(=O)N1CCc2ccccc2C1	none
COc1cccc(-c2nnn(CC(=O)Nc3cc(OC)c(NC(=O)c4ccco4)cc3OC)n2)c1	none
Cc1cccc(NC(=O)c2cccc(N3C(=O)C4C5CCC(C5)C4C3=O)c2)c1C (stereo unspecified)	none
O=C(CN1CCCCCC1)Nc1ccc(Br)cc1	VCAM1 pot 34 | VCAM1 pot confirm inactive
CC1=CC(C)(C(Cl)Cl)C(C)=CC1=O (stereo unspecified)	none
N#CC1=C(N)Oc2n[nH]c(-c3ccccc3)c2C1c1cccnc1 (stereo unspecified)	VCAM1 pot 94 | VCAM1 pot confirm inactive
CCCC1(C(=O)OCC)NC(c2ccc(OC)cc2OC)C2C(=O)N(c3ccc4c(c3)OCCO4)C(=O)C21 (stereo unspecified)	none
COc1cc(-c2nnc(CSc3nnc4nc(C)cc(C)n34)o2)cc(OC)c1OC	none
COc1ccc2c(c1OC)C(=O)OC2CC(=O)c1ccc2c(c1)OCO2 (stereo unspecified)	none
CC(C)CCNC(=O)CSc1nnc(-c2ccc(S(=O)(=O)N3CCCC3)cc2)n1C	none
O=C1OC(Nc2ccc3ncccc3c2)c2ccccc21 (stereo unspecified)	none
COc1ccc(-c2onc3ccc(Cl)cc23)cc1	none
CCOc1ccc(S(=O)(=O)N(CC(=O)N/N=C/c2cccs2)c2ccc(C)cc2)cc1	none
O=C(N1CCOCC1)N1CCN(S(=O)(=O)N2CCOCC2)CC1	none
CCc1ccc(OCC(=O)NCc2ccco2)c(Br)c1	none
COc1ccc(CN(CC(=O)NCc2ccco2)C(=O)CCC(=O)Nc2nccs2)cc1	none
COc1cccc(S(=O)(=O)N2CCN(c3ccccc3F)CC2)c1	none
Cc1cccc(C(=O)Nc2ccccc2C(=O)OCc2c(C)noc2C)c1	none
CCOC(=O)c1ccc(NC(=O)C(C)N2C(=O)c3ccccc3C2=O)cc1 (stereo unspecified)	none
CC(C)NC(=O)CSc1nnc(-c2ccc(C(C)(C)C)cc2)n1C	VCAM1 pot inconclusive | VCAM1 pot confirm inactive
Cc1cc(C(=O)OCC(=O)NC2CCCCC2)c(C)o1	none
NC(=O)c1oc2ccccc2c1NC(=O)CN1CCCCC1	none
CC(C)(C)NC(=O)NC(=O)COC(=O)c1cc(=O)[nH]c2ccccc12	none
c1ccc(SCc2nc3ccccc3[nH]2)nc1	none
COc1ccc(OC)c(-n2c(C)ccc2-c2ccc(S(C)(=O)=O)cc2)c1	none
CSCCC(NC(=O)c1ccco1)C(=O)O (stereo unspecified)	none
CCOC(=O)c1c(NC(=O)OC)sc(C(=O)N(CC)CC)c1C	none
O=C(Cn1nnc(-c2ccc(S(=O)(=O)N3CCCC3)cc2)n1)NCC1CCCO1 (stereo unspecified)	none
CCCCC(CC)CNS(=O)(=O)c1ccc2c(c1)CCN2C(=O)CCC(=O)O (stereo unspecified)	none
CC1CCCCN1C(=O)Cn1cc(C(=O)c2ccco2)c2ccccc21 (stereo unspecified)	none
COc1ccccc1-c1cc2ccccc2[nH]1	none
O=C1/C(=C/c2cccc3ccccc23)CCCc2ccccc21	none
Cc1c(NC(=O)c2cc3nc(-c4ccc(Br)cc4)cc(C(F)(F)F)n3n2)c(=O)n(-c2ccccc2)n1C	none
CS(=O)(=O)N(Cc1ccco1)CC(O)Cn1cc(C=O)c2ccccc21 (stereo unspecified)	none
O=C(Oc1cccc2c(OC(=O)N3CCCC3)cccc12)N1CCCC1	none
Cn1ccnc1SCC(=O)Nc1ccc2ccccc2c1	none
COc1ccc(S(=O)(=O)N(C)CC(=O)NCc2cccnc2)cc1Cl	none
COc1ccc(OC)c(-n2c(-c3cccc(O)c3)n[nH]c2=S)c1	none
Cc1ccc(-n2c(N)c(C(=O)NCc3cccnc3)sc2=S)cc1	none
Cc1sc2nc(SCc3nc(-c4cccs4)no3)n(-c3ccccc3)c(=O)c2c1C	none
CCCCS/C(=C(/C#N)C(N)=O)c1cc2c([nH]1)CCCC2	none
COC(=O)c1c(NC(=S)Nc2ccccc2Cl)sc(C)c1C	none
Cc1ccc(S(=O)(=O)N2CCCC(C(=O)NCCc3ccc4c(c3)OCO4)C2)cc1 (stereo unspecified)	none
CCCNc1nc(Nc2ccc(C)cc2)nc(N2CCCC2)n1	none
CCCCN(C)C(=O)C1CCC(=O)N(c2cc(OC)c(OC)c(OC)c2)C1c1ccc(OC)cc1 (stereo unspecified)	none
CCOC(=O)C(NC(=O)c1ccccc1)(Nc1nnc(C)s1)C(F)(F)F (stereo unspecified)	none
COc1cc(C(=O)COC(=O)CNC(=O)C2CCCCC2)cc(OC)c1OC	none
CN(c1cccc(NC(=O)CN(c2ccc(C34CC5CC(CC(C5)C3)C4)cc2)S(C)(=O)=O)c1)S(C)(=O)=O	none
O=C(NCc1cccnc1)c1ccc(COc2cccc3ccccc23)o1	none
Cc1nonc1NCn1nnc2ccccc21	none
O=C(Cn1cc(C(=O)c2ccco2)c2ccccc21)NCc1ccco1	none
Cc1ccc(/C=C2/SC(=S)N(CC(=O)Nc3ncc(Cc4ccc(C)cc4)s3)C2=O)cc1	none
COC(=O)c1ccc(Oc2nc(NC(C)C)nc(N(C)C)n2)cc1	none
CCOC(=O)c1cccc(NC(=O)CN2C(=O)C3C4C=CC(C4)C3C2=O)c1 (stereo unspecified)	none
C=CCNC(=O)CC(=O)N/N=C/c1ccccc1F	none
O=C(O)C1C2CCC(O2)C1C(=O)NCc1ccncc1 (stereo unspecified)	none
CC1=CC(C)(C)N(C(=O)C(C)N2C(=O)c3ccccc3C2=O)c2ccc(C)cc21 (stereo unspecified)	none
O=C(c1ccc2c(c1)[nH]c(=S)n1c3ccccc3nc21)N1CCN(c2ncccn2)CC1	none

Screening results from PubChem.
